# Test results published in the supplement of paper PMC9262897, “Low-cost anti-mycobacterial drug discovery using engineered E. coli” (Nature Communications, 2022).
# Where a name gives a salt, the structure may show the parent alone. ± gives the standard deviation of the averaged measurements.
# Test system: E. coli TESEC Mtb Alr
# Assay: growth (OD600 after 10 h); higher = more growth (less inhibition)
# Details: arabinose 100000 nM; compound 0.1 mM; raw OD600 reference: median of DMSO wells 0.201, cell-free background 0.041
# Method: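 TESEC Mtb Alr E. coli, or the Alr+ wild-type control, in 384-well plates with Prestwick library compounds at 0.1 mM and 1% DMSO, across arabinose induction levels of 1E3 to 1E7 nM. Growth is read as OD600 after 10 h at 37 °C in triplicate biological replicates.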
row,SMILES,growth
1,CN(C)CCN(Cc1ccc(Cl)cc1)c1ccccn1 [Chloropyramine hydrochloride],0.201 ± 0.0069
2,O=C1NCCN1CCN1CCC(c2cn(-c3ccc(F)cc3)c3ccc(Cl)cc23)CC1 [Sertindole],0.0409 ± 0.0004
3,O=C1NCC2(CCN(CCc3ccccc3)CC2)O1 [Fenspiride hydrochloride],0.199 ± 0.0053
4,CC(C)[C@H]1CC[C@H](C(=O)N[C@H](Cc2ccccc2)C(=O)O)CC1 [Nateglinide],0.169 ± 0.0079
5,CCOC(=O)[C@H](CCc1ccccc1)N[C@@H](C)C(=O)N1CCC[C@H]1C(=O)O [Enalapril maleate],0.231 ± 0.03
6,CC1(C)O[C@@H]2[C@@H](CO[C@@]3(COS(N)(=O)=O)OC(C)(C)O[C@@H]23)O1 [Topiramate],0.18 ± 0.018
7,c1ccc2c(c1)CCCc1cc(NCCN3CCOCC3)nnc1-2,0.17 ± 0.029
8,CC[C@@H]1C(=O)OC[C@@H]1Cc1cncn1C [Pilocarpine nitrate],0.204 ± 0.032
9,Cn1ccnc1S [Methimazole],0.195 ± 0.011
10,NC[C@H]1O[C@H](O[C@H]2[C@H](O)[C@@H](O[C@H]3O[C@H](CO)[C@@H](O)[C@H](N)[C@H]3O)[C@H](N)C[C@@H]2N)[C@H](N)C[C@@H]1O [Tobramycin],0.0411 ± 0.00055
11,O=C1C(CC[S+]([O-])c2ccccc2)C(=O)N(c2ccccc2)N1c1ccccc1 (stereo not given) [Sulfinpyrazone],0.17 ± 0.01
12,C=C1/C(=C\C=C2/CCC[C@]3(C)[C@@H]([C@H](C)CCCC(C)C)CC[C@@H]23)C[C@@H](O)C[C@@H]1O [Alfacalcidol],0.143 ± 0.018
13,C[C@H](O)C(=O)Nc1c(I)c(C(=O)NC(CO)CO)c(I)c(C(=O)NC(CO)CO)c1I [Iopamidol],0.217 ± 0.0049
14,CCCCNc1cc(C(=O)O)cc(S(N)(=O)=O)c1Oc1ccccc1 [Bumetanide],0.167 ± 0.018
15,CN(C)CCCOc1nn(Cc2ccccc2)c2ccccc12 [Benzydamine hydrochloride],0.167 ± 0.0029
16,CCn1nc(C(=O)O)c(=O)c2cc3c(cc21)OCO3 [Cinoxacin],0.089 ± 0.0035
17,CCCCOC(=O)c1ccc(N)cc1 [Butamben],0.186 ± 0.011
18,C#C[C@]1(O)CC[C@H]2[C@@H]3CCC4=CCCC[C@@H]4[C@H]3CC[C@@]21C [Lynestrenol],0.18 ± 0.033
19,CCc1c2c(nc3ccc(OC(=O)N4CCC(N5CCCCC5)CC4)cc13)-c1cc3c(c(=O)n1C2)COC(=O)[C@]3(O)CC [Irinotecan hydrochloride trihydrate],0.218 ± 0.015
20,CN(C)CCn1nnnc1SCC1=C(C(=O)O)N2C(=O)[C@@H](NC(=O)Cc3csc(N)n3)[C@H]2SC1 [Cefotiam hydrochloride],0.0507 ± 0.0078

row,SMILES,growth
1,O=S(=O)(O)c1cc(O)ccc1O [Ethamsylate],0.206 ± 0.018
2,NNC(=O)c1ccncc1 [Isoniazid],0.239 ± 0.052
3,O=C(O)/C=C/c1ccc(Cn2ccnc2)cc1 [Ozagrel hydrochloride],0.197 ± 0.025
4,NCCC[C@H](N)CC(=O)N[C@H]1CNC(=O)[C@H]([C@H]2C[C@H](O)NC(N)=N2)NC(=O)/C(=C/NC(N)=O)NC(=O)[C@H](CO)NC(=O)[C@H](CO)NC1=O [Viomycin sulfate],0.138 ± 0.0014
5,CC1CS(=O)(=O)CCN1/N=C/c1ccc([N+](=O)[O-])o1 (stereo not given) [Nifurtimox],0.0564 ± 0.0035
6,CC(C)C(=O)Nc1ccc([N+](=O)[O-])c(C(F)(F)F)c1 [Flutamide],0.203 ± 0.0051
7,Nc1ccc(S(=O)(=O)Nc2cnc3ccccc3n2)cc1 [Sulfaquinoxaline sodium salt],0.21 ± 0.0087
8,Cc1cnc(NC(=O)C2=C(O)c3ccccc3S(=O)(=O)N2C)s1 [Meloxicam],0.208 ± 0.039
9,CCCc1ncc(C[n+]2ccccc2C)c(N)n1 [Amprolium hydrochloride],0.207 ± 0.027
10,COc1cc(C(=O)OCCCN2CCCN(CCCOC(=O)c3cc(OC)c(OC)c(OC)c3)CC2)cc(OC)c1OC [Dilazep dihydrochloride],0.18 ± 0.0077
11,CC(C)(O/N=C(\C(=O)N[C@@H]1C(=O)N2C(C(=O)[O-])=C(C[n+]3ccccc3)CS[C@H]12)c1csc(N)n1)C(=O)O [Ceftazidime pentahydrate],0.0423 ± 0.0036
12,O=C(c1ccc(OCCN2CCCCC2)cc1)c1c(-c2ccc(O)cc2)sc2cc(O)ccc12 [Raloxifene hydrochloride],0.048 ± 0.0037
13,CS(=O)(=O)c1ccc([C@@H](O)[C@@H](CO)NC(=O)C(Cl)Cl)cc1 [Thiamphenicol],0.0517 ± 0.0013
14,CN(C)CC/C=C1\c2ccccc2CSc2ccccc21 [Dosulepin hydrochloride],0.211 ± 0.0092
15,CCOc1nc2cccc(C(=O)O)c2n1Cc1ccc(-c2ccccc2-c2nnn[nH]2)cc1 [Candesartan],0.212 ± 0.023
16,CCc1cc(C(N)=S)ccn1 [Ethionamide],0.236 ± 0.036
17,CN(C)CCCC1(c2ccc(F)cc2)OCc2cc(C#N)ccc21 (stereo not given) [Citalopram Hydrobromide],0.173 ± 0.0067
18,Cn1c(=O)c2c(ncn2C)n(C)c1=O [Caffeine],0.2 ± 0.016
19,COc1ccc(C(=O)NCc2ccc(OCCN(C)C)cc2)cc1OC [Itopride],0.229 ± 0.029
20,Cn1cnc([N+](=O)[O-])c1Sc1ncnc2[nH]cnc12 [Azathioprine],0.0829 ± 0.005
